Experimental findings from ChEMBL document CHEMBL2218924, “A broad activity screen in support of a chemogenomic map for kinase signalling research and drug discovery” (Biochem J, 2013) are described below.

In the assay the target is T1, Tyrosine-protein kinase receptor TYRO3 (Homo sapiens) (UniProt Q06418).
T1 sequence (whole entry): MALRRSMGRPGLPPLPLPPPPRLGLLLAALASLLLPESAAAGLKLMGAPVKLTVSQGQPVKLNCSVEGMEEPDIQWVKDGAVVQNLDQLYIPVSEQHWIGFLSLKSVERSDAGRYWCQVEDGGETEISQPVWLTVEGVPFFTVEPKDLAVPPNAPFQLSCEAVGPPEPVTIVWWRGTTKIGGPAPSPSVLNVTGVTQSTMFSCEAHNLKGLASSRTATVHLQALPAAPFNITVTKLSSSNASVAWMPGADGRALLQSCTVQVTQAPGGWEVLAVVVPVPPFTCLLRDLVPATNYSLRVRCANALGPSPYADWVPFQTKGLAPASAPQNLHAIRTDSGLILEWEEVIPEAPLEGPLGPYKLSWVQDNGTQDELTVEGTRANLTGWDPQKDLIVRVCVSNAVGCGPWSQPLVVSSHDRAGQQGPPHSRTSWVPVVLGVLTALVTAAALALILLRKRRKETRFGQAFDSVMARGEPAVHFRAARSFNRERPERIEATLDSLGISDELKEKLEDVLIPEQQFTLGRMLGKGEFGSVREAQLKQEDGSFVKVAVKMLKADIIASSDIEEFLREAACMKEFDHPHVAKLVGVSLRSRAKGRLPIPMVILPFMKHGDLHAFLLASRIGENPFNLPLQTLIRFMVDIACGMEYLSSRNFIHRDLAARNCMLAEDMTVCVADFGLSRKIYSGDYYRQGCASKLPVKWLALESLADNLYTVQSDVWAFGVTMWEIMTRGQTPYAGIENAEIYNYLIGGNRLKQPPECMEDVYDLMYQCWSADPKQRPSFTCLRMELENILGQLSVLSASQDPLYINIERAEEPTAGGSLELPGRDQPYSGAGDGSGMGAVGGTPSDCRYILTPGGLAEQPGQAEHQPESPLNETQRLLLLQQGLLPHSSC
To be noted: at 10 µM.
Take `COc1cc2ncnc(Nc3ccc(NC(=O)c4ccccc4)cc3)c2cc1OC`: the residual activity was 76%.

With `CCN(CC)C(=O)c1ccc(Nc2nc(OCC3CCCCC3)c3nc[nH]c3n2)cc1`, the residual activity was 53%.

Take `Cc1ccc(S(=O)(=O)/C=C/C#N)cc1`: the residual activity is 99%.

In the case of `Oc1n[nH]c2nnc(-c3c(-c4ccccc4)nn4ccccc34)cc12`, the residual activity turned out to be 97%.

Regarding `Cc1nc(-c2ccccc2)c(-c2ccncc2)o1`, the residual activity turned out to be 121%.

Regarding `Oc1ccc(-c2nc(-c3ccc(F)cc3)c(-c3ccncc3)[nH]2)cc1`, the residual activity turned out to be 81%.

For `COc1cc2ncnc(Nc3ccc(O)c(Br)c3)c2cc1OC`, the residual activity is 4%.

Regarding `CO[C@H]1C[C@@H]2CC[C@@H](C)[C@@](O)(O2)C(=O)C(=O)N2CCCC[C@H]2C(=O)O[C@H]([C@H](C)C[C@@H]2CC[C@@H](O)[C@H](OC)C2)CC(=O)[C@H](C)/C=C(\C)[C@@H](O)[C@@H](OC)C(=O)[C@H](C)C[C@H](C)/C=C/C=C/C=C/1C`, the residual activity stood at 118%.

As to `Cn1cnc2cc3c(Nc4cccc(Br)c4)ncnc3cc21`, the residual activity came to 53%.

Consider `O=C1NC(=O)c2cc(Nc3ccc(F)cc3)c(Nc3ccc(F)cc3)cc21`, for which the residual activity was found to be 97%.

With `c1ccc(-c2n[nH]cc2-c2ccnc3ccccc23)nc1`, the residual activity worked out at 75%.

For `CN(C)CCCn1cc(C2=C(c3c[nH]c4ccccc34)C(=O)NC2=O)c2ccccc21`, the residual activity turned out to be 76%.

With `O=C1NC(=O)/C(=C\c2ccc3nccnc3c2)S1`, the residual activity was found to be 92%.

In the case of `CO[C@@H]1[C@H](N(C)C(=O)c2ccccc2)C[C@H]2O[C@]1(C)n1c3ccccc3c3c4c(c5c6ccccc6n2c5c31)C(=O)NC4`, the residual activity came out at 84%.

Consider `COc1ccc(OC)c2c(=S)c3ccccc3[nH]c12`, for which the residual activity amounted to 93%.
